Inconclusive results are not listed. Activity calls are given as the source filed them. Unless noted, the call rests on the fitted dose curve; in most records, active means well fitted curve in the direction sought with a large enough effect in the repeat runs; inconclusive means weak or mixed curves; inactive means no such curve, though single readings can be large; an effect the other way counts as inactive or inconclusive.
Assays:
[1] = qHTS assay to identify small molecule agonists of the vitamin D receptor (VDR) signaling pathway - cell viability counter screen (AID 743224); further: series mostly up to about 63 µM; nearly all actives have a fitted effect of over 50% in size
How it was run: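 Compounds were pin-transferred onto VDR-bla cells plated 4 h earlier; following 16 h incubation at 37C, cell viability was quantified by CellTiter-Glo luminescence after 30 min at room temperature.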

[2] = qHTS assay to identify small molecule antagonists of the vitamin D receptor (VDR) signaling pathway - cell viability counter screen (AID 743225); further: nearly all actives have a fitted effect of over 50% in size
How it was run: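 Read-out: CellTiter-Glo luminescence measured 30 min after reagent addition at room temperature. Cells were VDR-bla HEK 293T exposed 16 h at 37C, 5% CO2, to compound with 3 nM final calcitriol agonist.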

[3] = qHTS assay to identify small molecule agonists of the NFkB signaling pathway - cell viability counter screen (AID 1159515; calls by dose curve; further: series mostly up to about 61 µM; nearly all actives have a fitted effect of over 55% in size)
How it was run: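 Parallel cytotoxicity counter screen in ME-180 cells carrying an NFkB-response-element beta-lactamase reporter, 2,000 cells/well. Compound exposure lasted 5 hr at 37 C, 5% CO2. Cell viability was quantified by CellTiter-Glo luminescence.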

[4] = qHTS assay to identify small molecule agonists of the endoplasmic reticulum stress response signaling pathway (AID 1159516; active means well fitted activation curve with a large enough effect in the signal ratio in the repeat runs, not every such curve was filed as active; the % refers to the signal ratio)
How it was run: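 Using a HeLa line with an ESRE-driven beta-lactamase gene, agonist activity was measured by FRET substrate fluorescence (460 and 530 nm emission) after cells were treated with compounds for 5 hr at 37 C and 5% CO2.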

[5] = qHTS assay to identify small molecule agonists of the endoplasmic reticulum stress response signaling pathway - cell viability counter screen (AID 1159517; calls by dose curve;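 further: HeLa cells carrying an ER stress response element beta-lactamase reporter; series mostly up to about 61 µM; nearly all actives have a fitted effect of over 50% in size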)
How it was run: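 ESRE-bla HeLa cells (1,500/well) were plated overnight at 37 C and exposed to compounds for 5 hr. After the 2 hr beta-lactamase substrate read, CellTiter-Glo went into the same wells, and luminescence was read after 30 min at room temperature.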

[6] = qHTS assay to identify small molecule antagonists of the retinoid-related orphan receptor gamma (ROR-gamma) signaling pathway - cell viability counter screen (AID 1159520); further: nearly all actives have a fitted effect of over 50% in size; further: potency means the concentration at half of the fitted maximal effect
How it was run: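 Cytotoxicity was read from cellular ATP (CellTiter-Glo luminescence) after 16 hr at 37 C with 1 uM doxycycline induction. The inducer was added 2 hr after compound transfer to Tet-on ROR gamma CHO cells.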

[7] = target: Nuclear receptor ROR-gamma (Homo sapiens) (UniProt P51449); experiment: qHTS assay to identify small molecule antagonists of the retinoid-related orphan receptor gamma (ROR-gamma) signaling pathway (AID 1159521; further: nearly all actives have a fitted effect of over 50% in size; further: potency means the concentration at half of the fitted maximal effect)
How it was run: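 CHO Tet-on RORγ, RORE-luc reporter. Cpd 2 h pre-incubation, then dox hyclate 1 uM final, 16 h, 37 C/5% CO2. ONE-Glo luminescence; decrease = antagonist.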

[8] = qHTS assay to identify small molecule agonists of the AP-1 signaling pathway (AID 1159526; calls by dose curve)
[9] = qHTS assay to identify small molecule agonists of the AP-1 signaling pathway - cell viability counter screen (AID 1159525; calls by dose curve; further: nearly all actives have a fitted effect of over 55% in size)
How it was run: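 Intracellular ATP by Cell Titer Glo luminescence (30 min, RT) in the same ME-180 AP-1-bla wells after the 5 h compound exposure at 37 °C. Normalised to tetra n-octyl ammonium bromide and DMSO controls.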

[10] = target: Retinoic acid receptor RXR-alpha (Homo sapiens) (UniProt P19793); experiment: qHTS assay to identify small molecule agonists of the RXR signaling pathway (AID 1159527; calls by dose curve; further: nearly all actives have a fitted effect of over 35% in size; further: potency means the concentration at half of the fitted maximal effect)
Retinoic acid receptor RXR-alpha (Homo sapiens), sequence (P19793 whole entry, looked up): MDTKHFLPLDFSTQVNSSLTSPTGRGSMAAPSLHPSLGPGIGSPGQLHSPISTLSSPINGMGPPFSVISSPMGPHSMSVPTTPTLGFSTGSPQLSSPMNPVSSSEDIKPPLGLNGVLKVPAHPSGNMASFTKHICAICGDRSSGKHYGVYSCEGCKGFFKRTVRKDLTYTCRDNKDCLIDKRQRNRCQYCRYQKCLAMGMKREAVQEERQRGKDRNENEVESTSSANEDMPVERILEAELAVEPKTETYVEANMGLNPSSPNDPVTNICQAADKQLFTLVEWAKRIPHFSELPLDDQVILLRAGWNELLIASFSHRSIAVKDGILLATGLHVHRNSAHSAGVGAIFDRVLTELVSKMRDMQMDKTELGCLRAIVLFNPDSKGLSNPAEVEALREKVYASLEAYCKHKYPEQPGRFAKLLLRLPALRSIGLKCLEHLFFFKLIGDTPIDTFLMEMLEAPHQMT
How it was run: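 Read-out: beta-lactamase FRET ratio (405 nm excitation, 460 and 530 nm emission) after 2 hr substrate loading at room temperature. Cells were RXR-alpha-UAS-bla HEK 293T treated with compounds for 16 hr in 2% charcoal-stripped FBS medium.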

Measured: Potency

Oc1ccc(Sc2ccc(O)cc2)cc1
not listed: [9] | [10]
inactive: all other assays above

CC1(C)[C@H]2CC[C@]1(C)[C@H](O)C2
not listed: [7] | [10]
inactive: all other assays above

CNS(=O)(=O)Cc1ccc2[nH]cc(CCN(C)C)c2c1
not listed: [7] | [8]
inactive: all other assays above

Cn1c(N)nc2nc[nH]c2c1=O
active: [7] 27 µM
not listed: [8] | [9] | [10]
inactive: all other assays above

O=C(O)c1cccc(N(Cc2cccnc2)c2ccc(OC(F)F)c(OC(F)F)c2)c1
not listed: [7] | [10]
inactive: all other assays above

CCC(=O)OC(C)(C)C1CC=C(C)CC1 (centres undefined)
not listed: [7] | [10]
inactive: all other assays above

C=CC(=O)OCC(C)OCC(C)OCC(C)OC(=O)C=C (centres undefined)
inactive: [3] | [4] | [5] | [9]
active: [6] 21.7 µM

NCc1ccccc1
not listed: [9] | [10]
inactive: all other assays above

CCCCCCCCN(C)C
not listed: [9] | [10]
inactive: all other assays above

CCN(CC)CCOc1ccc2c(c1)C(=O)c1cc(OCCN(CC)CC)ccc1-2
inactive: [3] | [4] | [6] | [7] | [9] | [8]

CC(C)NCC(O)c1cc(O)cc(O)c1 (centres undefined)
inactive: [2] | [3] | [4] | [6] | [9]

NCCCOCCOCCOCCCN
active: [7] 17.2 µM | [10] 43.6 µM
not listed: [5]
inactive: all other assays above

COCCOCCOCCOCCOC
not listed: [5] | [10]
inactive: all other assays above

Cc1cc(NC(=O)C(=O)O)cc(C)c1Oc1ccc(O)c2c1CCC2
not listed: [5] | [10]
inactive: all other assays above

CCCCCCCC/C=C\CCCCCCCC(N)=O
not listed: [7] | [8] | [10]
inactive: all other assays above

CN1CCC(OC(c2ccccc2)c2ccccc2)CC1
not listed: [5] | [9] | [10]
inactive: all other assays above

CCCCC(CC)COCCCN (centres undefined)
not listed: [5] | [8] | [10]
inactive: all other assays above

CCCOc1ccc2nc(NC(=O)OC)[nH]c2c1
not listed: [5] | [8] | [10]
inactive: all other assays above

CN1CCC[C@@H]1c1cccnc1
inactive: [1] | [3] | [4] | [6] | [7]

CCCCCCCCCCCCCCC1CO1 (centres undefined)
not listed: [5] | [10]
inactive: all other assays above

CC(=O)/C(C)=C/C1C(C)=CCCC1(C)C (centres undefined)
not listed: [5] | [9] | [10]
inactive: all other assays above

CCCCCCc1ccc(N)cc1
not listed: [1] | [5] | [10]
inactive: all other assays above

CCCCCCOC(=O)CCC
not listed: [5] | [8]
inactive: all other assays above

CCOC(=O)C1=NN(c2ccccc2)C(=O)C1
not listed: [7] | [9] | [10]
inactive: all other assays above

O=C(O)C(c1ccc(Cl)cc1)c1ccc(Cl)cc1
not listed: [5] | [10]
inactive: all other assays above

CC(C)(C)c1ccc(OCC2CO2)cc1 (centres undefined)
not listed: [5] | [8]
inactive: all other assays above

CC(=O)OCCc1ccccc1
inactive: [1] | [3] | [4] | [6] | [8]

Cc1cc(CC(=O)O)c(C)n1-c1ccc(Cl)cc1
inactive: [1] | [2] | [3] | [4] | [6] | [7]

Cc1ccccn1
not listed: [5] | [10]
inactive: all other assays above

From PubChem BioAssay (Tox21)
